Holding throughout (assay): PBM; 200 nM protein, PBS
Holding throughout (conditions): dsDNA, one strand shown

For experiment [1], the target named is HOXB4 (Homo sapiens, UniProt P17483 148-234).
Experiment [2] addresses HOXB4 (Homo sapiens, UniProt P17483 148-234, V174I).
In experiment [3] the target is VAX1 (Homo sapiens, UniProt Q5SQQ9 86-172).
Experiment [4] addresses VAX1 (Homo sapiens, UniProt Q5SQQ9 86-172, T142I).
The target of experiment [5] is VAX1 (Homo sapiens, UniProt Q5SQQ9 86-172, K157R).
Experiment [6] has as its target HOXA7 (Homo sapiens, UniProt P31268 116-202).
Experiment [7] deals with HOXA7 (Homo sapiens, UniProt P31268 116-202, W177C).
Experiment [8] concerns the target HOXA4 (Homo sapiens, UniProt Q00056 201-287, W262R).
Experiment [9] addresses HOXA2 (Homo sapiens, UniProt O43364 129-215, R185T).
In experiment [10] the target is HOXA4 (Homo sapiens, UniProt Q00056 201-287, R217L).
In experiment [11] the target is HOXA2 (Homo sapiens, UniProt O43364 129-215, R185K).
In experiment [12] the target is HOXA4 (Homo sapiens, UniProt Q00056 201-287).
The target of experiment [13] is HOXA2 (Homo sapiens, UniProt O43364 129-215, Y150S).
Experiment [14] deals with HOXA4 (Homo sapiens, UniProt Q00056 201-287, W262F).
Experiment [15] concerns the target HOXA2 (Homo sapiens, UniProt O43364 129-215).
Experiment [16] addresses HOXB6 (Homo sapiens, UniProt P17509 132-218, K202E).
Experiment [17] addresses HOXB6 (Homo sapiens, UniProt P17509 132-218).
Experiment [18] concerns the target T1, VENTX (Homo sapiens, UniProt O95231 78-163, Y115F).
T1 sequence: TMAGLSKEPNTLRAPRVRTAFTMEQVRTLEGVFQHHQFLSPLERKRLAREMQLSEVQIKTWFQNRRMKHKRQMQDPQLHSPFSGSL

Chain of HOXB4 (Homo sapiens, UniProt P17483 148-234, V174I) (P17483 148-234 V174I): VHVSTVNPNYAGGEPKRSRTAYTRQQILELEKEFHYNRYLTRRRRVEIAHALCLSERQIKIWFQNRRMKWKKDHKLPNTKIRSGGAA
Chain of HOXA4 (Homo sapiens, UniProt Q00056 201-287) (Q00056 201-287): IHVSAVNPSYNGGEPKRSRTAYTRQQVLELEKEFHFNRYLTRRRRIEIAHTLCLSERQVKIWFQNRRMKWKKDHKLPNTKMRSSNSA
Chain of HOXB4 (Homo sapiens, UniProt P17483 148-234) (P17483 148-234): as the sequence (P17483 148-234 V174I) above, with I27V counted along it
Chain of HOXA4 (Homo sapiens, UniProt Q00056 201-287, W262R) (Q00056 201-287 W262R): as the sequence (Q00056 201-287) above, with W62R counted along it
Chain of HOXA2 (Homo sapiens, UniProt O43364 129-215) (O43364 129-215): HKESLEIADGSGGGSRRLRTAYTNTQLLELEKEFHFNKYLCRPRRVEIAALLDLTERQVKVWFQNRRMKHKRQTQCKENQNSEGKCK
Chain of HOXA4 (Homo sapiens, UniProt Q00056 201-287, R217L) (Q00056 201-287 R217L): as the sequence (Q00056 201-287) above, with R17L counted along it
Chain of HOXA7 (Homo sapiens, UniProt P31268 116-202) (P31268 116-202): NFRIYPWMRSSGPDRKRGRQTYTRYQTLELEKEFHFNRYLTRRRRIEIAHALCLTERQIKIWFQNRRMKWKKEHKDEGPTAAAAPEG
Chain of HOXA4 (Homo sapiens, UniProt Q00056 201-287, W262F) (Q00056 201-287 W262F): as the sequence (Q00056 201-287) above, with W62F counted along it
Chain of HOXA2 (Homo sapiens, UniProt O43364 129-215, R185K) (O43364 129-215 R185K): as the sequence (O43364 129-215) above, with R57K counted along it
Chain of HOXB6 (Homo sapiens, UniProt P17509 132-218) (P17509 132-218): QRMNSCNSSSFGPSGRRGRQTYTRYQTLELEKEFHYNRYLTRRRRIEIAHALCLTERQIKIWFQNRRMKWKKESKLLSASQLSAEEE
Chain of VAX1 (Homo sapiens, UniProt Q5SQQ9 86-172, K157R) (Q5SQQ9 86-172 K157R): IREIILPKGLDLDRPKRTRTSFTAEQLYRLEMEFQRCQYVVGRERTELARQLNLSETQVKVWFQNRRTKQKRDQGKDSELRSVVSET
Chain of VAX1 (Homo sapiens, UniProt Q5SQQ9 86-172) (Q5SQQ9 86-172): as the sequence (Q5SQQ9 86-172 K157R) above, with R72K counted along it
Chain of HOXA2 (Homo sapiens, UniProt O43364 129-215, R185T) (O43364 129-215 R185T): as the sequence (O43364 129-215) above, with R57T counted along it
Chain of HOXA7 (Homo sapiens, UniProt P31268 116-202, W177C) (P31268 116-202 W177C): as the sequence (P31268 116-202) above, with W62C counted along it
Chain of HOXA2 (Homo sapiens, UniProt O43364 129-215, Y150S) (O43364 129-215 Y150S): as the sequence (O43364 129-215) above, with Y22S counted along it
Chain of HOXB6 (Homo sapiens, UniProt P17509 132-218, K202E) (P17509 132-218 K202E): as the sequence (P17509 132-218) above, with K71E counted along it
Chain of VAX1 (Homo sapiens, UniProt Q5SQQ9 86-172, T142I) (Q5SQQ9 86-172 T142I): as the sequence (Q5SQQ9 86-172 K157R) above, with T57I, R72K counted along it

TCCCAGGA: the binding signal is 7.82 upbm affinity estimate (log intensity, higher = more binding, comparable within an allelic series) in experiment [1]; 7.66 upbm affinity estimate (log intensity, higher = more binding, comparable within an allelic series) in experiment [2]; 7.2 upbm affinity estimate (log intensity, higher = more binding, comparable within an allelic series) in [3]; 7.36 upbm affinity estimate (log intensity, higher = more binding, comparable within an allelic series) in [4]; 7.24 upbm affinity estimate (log intensity, higher = more binding, comparable within an allelic series) in experiment [5].
As for CAGACCCC, the binding signal in [1] is 7.56 upbm affinity estimate (log intensity, higher = more binding, comparable within an allelic series); in experiment [6], 8.69 upbm affinity estimate (log intensity, higher = more binding, comparable within an allelic series); in [2], 7.7 upbm affinity estimate (log intensity, higher = more binding, comparable within an allelic series); in experiment [3], 6.95 upbm affinity estimate (log intensity, higher = more binding, comparable within an allelic series); in experiment [4], 7.15 upbm affinity estimate (log intensity, higher = more binding, comparable within an allelic series); in experiment [7], 8.53 upbm affinity estimate (log intensity, higher = more binding, comparable within an allelic series). Besides, the binding signal in [5] is 6.94 upbm affinity estimate (log intensity, higher = more binding, comparable within an allelic series).
Regarding ACCGCCGG, the binding signal in experiment [1] is 7.71 upbm affinity estimate (log intensity, higher = more binding, comparable within an allelic series); in experiment [8], 9.74 upbm affinity estimate (log intensity, higher = more binding, comparable within an allelic series); in [9], 7.21 upbm affinity estimate (log intensity, higher = more binding, comparable within an allelic series); in experiment [10], 9.58 upbm affinity estimate (log intensity, higher = more binding, comparable within an allelic series); in [2], 7.62 upbm affinity estimate (log intensity, higher = more binding, comparable within an allelic series); in experiment [11], 10.2 upbm affinity estimate (log intensity, higher = more binding, comparable within an allelic series). For the same sequence, the binding signal is 9.85 upbm affinity estimate (log intensity, higher = more binding, comparable within an allelic series) in [12]; 7.52 upbm affinity estimate (log intensity, higher = more binding, comparable within an allelic series) in experiment [3]; 7.48 upbm affinity estimate (log intensity, higher = more binding, comparable within an allelic series) in [4]; 10.4 upbm affinity estimate (log intensity, higher = more binding, comparable within an allelic series) in experiment [13]; 9.75 upbm affinity estimate (log intensity, higher = more binding, comparable within an allelic series) in [14]; 7.23 upbm affinity estimate (log intensity, higher = more binding, comparable within an allelic series) in experiment [15]. For the same sequence, in experiment [5], the binding signal is 7.38 upbm affinity estimate (log intensity, higher = more binding, comparable within an allelic series).
ACCCGTGG: the binding signal in experiment [1] was 7.52 upbm affinity estimate (log intensity, higher = more binding, comparable within an allelic series); in experiment [8], 9.91 upbm affinity estimate (log intensity, higher = more binding, comparable within an allelic series); in [10], 9.76 upbm affinity estimate (log intensity, higher = more binding, comparable within an allelic series); in [2], 7.53 upbm affinity estimate (log intensity, higher = more binding, comparable within an allelic series); in [12] it was 9.78 upbm affinity estimate (log intensity, higher = more binding, comparable within an allelic series); in [14], 9.9 upbm affinity estimate (log intensity, higher = more binding, comparable within an allelic series).
Regarding CGCCGGGC, the binding signal is 7.64 upbm affinity estimate (log intensity, higher = more binding, comparable within an allelic series) in [1]; 9.72 upbm affinity estimate (log intensity, higher = more binding, comparable within an allelic series) in experiment [8]; 7.33 upbm affinity estimate (log intensity, higher = more binding, comparable within an allelic series) in experiment [9]; 9.76 upbm affinity estimate (log intensity, higher = more binding, comparable within an allelic series) in experiment [10]; 7.67 upbm affinity estimate (log intensity, higher = more binding, comparable within an allelic series) in [2]; 10.2 upbm affinity estimate (log intensity, higher = more binding, comparable within an allelic series) in experiment [11]. For the same sequence, the binding signal was 9.84 upbm affinity estimate (log intensity, higher = more binding, comparable within an allelic series) in [12]; 10.4 upbm affinity estimate (log intensity, higher = more binding, comparable within an allelic series) in experiment [13]; 9.99 upbm affinity estimate (log intensity, higher = more binding, comparable within an allelic series) in experiment [14]; 7.24 upbm affinity estimate (log intensity, higher = more binding, comparable within an allelic series) in [15].
Turning to ATAATGAC, the binding signal in [1] is 12.9 upbm affinity estimate (log intensity, higher = more binding, comparable within an allelic series); in experiment [8], 10.4 upbm affinity estimate (log intensity, higher = more binding, comparable within an allelic series); in [6] it was 11.2 upbm affinity estimate (log intensity, higher = more binding, comparable within an allelic series); in [16], 9.89 upbm affinity estimate (log intensity, higher = more binding, comparable within an allelic series); in experiment [9] it was 12.4 upbm affinity estimate (log intensity, higher = more binding, comparable within an allelic series); in experiment [10], 12.1 upbm affinity estimate (log intensity, higher = more binding, comparable within an allelic series). The binding signal in experiment [2] was 13.6 upbm affinity estimate (log intensity, higher = more binding, comparable within an allelic series); in experiment [11] it was 13.2 upbm affinity estimate (log intensity, higher = more binding, comparable within an allelic series); in [12], 13.7 upbm affinity estimate (log intensity, higher = more binding, comparable within an allelic series); in experiment [3], 12.6 upbm affinity estimate (log intensity, higher = more binding, comparable within an allelic series); in experiment [4], 12.5 upbm affinity estimate (log intensity, higher = more binding, comparable within an allelic series); in [13] it was 10.8 upbm affinity estimate (log intensity, higher = more binding, comparable within an allelic series). Besides, the binding signal was 8.74 upbm affinity estimate (log intensity, higher = more binding, comparable within an allelic series) in [7]; 11.4 upbm affinity estimate (log intensity, higher = more binding, comparable within an allelic series) in [14]; 12.4 upbm affinity estimate (log intensity, higher = more binding, comparable within an allelic series) in experiment [15]; 12.3 upbm affinity estimate (log intensity, higher = more binding, comparable within an allelic series) in experiment [5]; 11.7 upbm affinity estimate (log intensity, higher = more binding, comparable within an allelic series) in experiment [17].
For the sequence CCAGGCAG, the binding signal in experiment [1] is 7.62 upbm affinity estimate (log intensity, higher = more binding, comparable within an allelic series); in experiment [8], 9.9 upbm affinity estimate (log intensity, higher = more binding, comparable within an allelic series); in experiment [16] it was 9.02 upbm affinity estimate (log intensity, higher = more binding, comparable within an allelic series); in experiment [10], 9.88 upbm affinity estimate (log intensity, higher = more binding, comparable within an allelic series); in experiment [2] it was 7.62 upbm affinity estimate (log intensity, higher = more binding, comparable within an allelic series); in [12], 9.85 upbm affinity estimate (log intensity, higher = more binding, comparable within an allelic series). In addition, the binding signal in experiment [14] was 9.95 upbm affinity estimate (log intensity, higher = more binding, comparable within an allelic series); in [17] it was 9.1 upbm affinity estimate (log intensity, higher = more binding, comparable within an allelic series).
Turning to GGTAATGA, the binding signal is 12.9 upbm affinity estimate (log intensity, higher = more binding, comparable within an allelic series) in experiment [1]; 10.4 upbm affinity estimate (log intensity, higher = more binding, comparable within an allelic series) in experiment [8]; 12.1 upbm affinity estimate (log intensity, higher = more binding, comparable within an allelic series) in [9]; 11.9 upbm affinity estimate (log intensity, higher = more binding, comparable within an allelic series) in experiment [10]; 13.6 upbm affinity estimate (log intensity, higher = more binding, comparable within an allelic series) in experiment [2]; 13 upbm affinity estimate (log intensity, higher = more binding, comparable within an allelic series) in experiment [11]. Besides, the binding signal in [12] is 13.5 upbm affinity estimate (log intensity, higher = more binding, comparable within an allelic series); in [3] it was 12.8 upbm affinity estimate (log intensity, higher = more binding, comparable within an allelic series); in [4] it was 12.6 upbm affinity estimate (log intensity, higher = more binding, comparable within an allelic series); in [13] it was 10.8 upbm affinity estimate (log intensity, higher = more binding, comparable within an allelic series); in experiment [14], 11.2 upbm affinity estimate (log intensity, higher = more binding, comparable within an allelic series); in experiment [15] it was 12.1 upbm affinity estimate (log intensity, higher = more binding, comparable within an allelic series). The binding signal in experiment [5] was 12.5 upbm affinity estimate (log intensity, higher = more binding, comparable within an allelic series).
Turning to ATTCATTA, the binding signal in experiment [1] was 13.1 upbm affinity estimate (log intensity, higher = more binding, comparable within an allelic series); in experiment [8] it was 10.5 upbm affinity estimate (log intensity, higher = more binding, comparable within an allelic series); in [10], 12.1 upbm affinity estimate (log intensity, higher = more binding, comparable within an allelic series); in experiment [2], 13.7 upbm affinity estimate (log intensity, higher = more binding, comparable within an allelic series); in [12], 13.7 upbm affinity estimate (log intensity, higher = more binding, comparable within an allelic series); in [14], 11.6 upbm affinity estimate (log intensity, higher = more binding, comparable within an allelic series).
On to TAATGACA, for which the binding signal is 13 upbm affinity estimate (log intensity, higher = more binding, comparable within an allelic series) in [1]; 10.6 upbm affinity estimate (log intensity, higher = more binding, comparable within an allelic series) in experiment [8]; 11.2 upbm affinity estimate (log intensity, higher = more binding, comparable within an allelic series) in [6]; 11.5 upbm affinity estimate (log intensity, higher = more binding, comparable within an allelic series) in experiment [18]; 10 upbm affinity estimate (log intensity, higher = more binding, comparable within an allelic series) in experiment [16]; 12.6 upbm affinity estimate (log intensity, higher = more binding, comparable within an allelic series) in [9]. The binding signal was 12.2 upbm affinity estimate (log intensity, higher = more binding, comparable within an allelic series) in experiment [10]; 13.7 upbm affinity estimate (log intensity, higher = more binding, comparable within an allelic series) in [2]; 13.4 upbm affinity estimate (log intensity, higher = more binding, comparable within an allelic series) in [11]; 13.8 upbm affinity estimate (log intensity, higher = more binding, comparable within an allelic series) in [12]; 12.8 upbm affinity estimate (log intensity, higher = more binding, comparable within an allelic series) in [3]; 12.7 upbm affinity estimate (log intensity, higher = more binding, comparable within an allelic series) in [4]. For the same sequence, the binding signal in experiment [13] was 11 upbm affinity estimate (log intensity, higher = more binding, comparable within an allelic series); in [7], 8.98 upbm affinity estimate (log intensity, higher = more binding, comparable within an allelic series); in experiment [14], 11.7 upbm affinity estimate (log intensity, higher = more binding, comparable within an allelic series); in experiment [15] it was 12.5 upbm affinity estimate (log intensity, higher = more binding, comparable within an allelic series); in experiment [5], 12.5 upbm affinity estimate (log intensity, higher = more binding, comparable within an allelic series); in [17], 11.7 upbm affinity estimate (log intensity, higher = more binding, comparable within an allelic series).

The values above are taken from article PMC11006913.
